The sample as a whole holds a higher share of hits than the screen did.
DT40 TDP1 no CPT: qHTS for Inhibitors of human tyrosyl-DNA phosphodiesterase 1 (TDP1): qHTS in cells in absence of CPT. DT40 Tdp1-/- hTDP1 cells, no CPT, ATP luminescence, 48 h. Potency, µM (top dose mostly 46.2 µM), for inactives: at the highest dose activity change, negative = growth inhibition, actives largely listed as inhibitors. 420,000 compounds, 15% hits; further: potency means the concentration at half of the fitted maximal effect; nearly all actives have a fitted effect of over 55% in size
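Cells were dispensed at 400 per well, compounds added by pin tool, plates incubated ≥48 hr at 37 °C, then CellTiter-Glo added for 30 min at room temperature before luminescence reading. Line: DT40 Tdp1-/- complemented with hTDP1; camptothecin omitted.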
DT40 TDP1 CPT: growth inhibition of DT40 Tdp1-/-;hTDP1 cells with camptothecin (screen for TDP1 inhibitors); chicken DT40 Tdp1-/-;hTDP1 cells + 20 nM CPT, ATP luminescence, 48 h; 420,000 compounds, 12% hits; AID 686979; Potency, µM (series often up to 46.2 µM), for inactives: at the highest dose activity change, negative = growth inhibition, most hits filed as inhibitors; further: potency means the concentration at half of the fitted maximal effect; nearly all actives have a fitted effect of over 55% in size
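Cell growth measured by CellTiter-Glo luminescence after a minimum 48 h, 37 C compound exposure with 20 nM CPT in Tdp1-knockout DT40 cells stably expressing hTDP1, seeded 400/well; qHTS titration format.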
HT1080 IDH1KD tx: kills HT-1080 cells with IDH1 knockdown; Potency, µM (highest dose often 46.1 µM), for inactives: at the top dose activity, negative = toxicity, most hits filed as cytotoxic; HT-1080 IDH1 knockdown viability, ATP luminescence, 48 h; 360,000 compounds, 2% hits;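 further: potency means the concentration at half of the fitted maximal effect; 0% = DMSO wells and -100% = cell-free medium wells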
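Cytotoxicity counter-line: IDH1KD HT-1080, 48 h, CellTiter-Glo. Curves classed by r2, magnitude and activity.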
HT1080-NT tox: kills 2HG-producing HT-1080-NT fibrosarcoma cells | Potency, µM (series often up to 46.1 µM), inactives show top-dose activity, negative = less viability, most hits filed as cytotoxic | HT-1080-NT fibrosarcoma viability, CellTiter-Glo ATP luminescence, 48 h | 360,000 compounds, 1.6% hits;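 further: NT is the 2HG producing partner of a matched IDH1 knockdown line; potency means the concentration at half of the fitted maximal effect; 0% = DMSO-treated cells and -100% = media-only wells without cells; nearly all actives have a fitted effect of over 55% in size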
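Viability of the 2HG-overproducing fibrosarcoma line after 48 hours of compound exposure at 37 degrees C was determined by luminescence with CellTiter-Glo, and concentration-effect curves were then fitted and categorized.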
12-LOX inh: inhibitors of human 12S-lipoxygenase ALOX12 | P18054 | purified 12hLO, xylenol orange hydroperoxide absorbance | Potency, µM (highest dose often 108 µM), for the others: at the highest dose activity change, negative = inhibition, hits mostly inhibitors | 580,000 compounds, 1.1% hits; further: potency means the concentration at half of the fitted maximal effect
Target sequence (P18054 whole entry, looked up): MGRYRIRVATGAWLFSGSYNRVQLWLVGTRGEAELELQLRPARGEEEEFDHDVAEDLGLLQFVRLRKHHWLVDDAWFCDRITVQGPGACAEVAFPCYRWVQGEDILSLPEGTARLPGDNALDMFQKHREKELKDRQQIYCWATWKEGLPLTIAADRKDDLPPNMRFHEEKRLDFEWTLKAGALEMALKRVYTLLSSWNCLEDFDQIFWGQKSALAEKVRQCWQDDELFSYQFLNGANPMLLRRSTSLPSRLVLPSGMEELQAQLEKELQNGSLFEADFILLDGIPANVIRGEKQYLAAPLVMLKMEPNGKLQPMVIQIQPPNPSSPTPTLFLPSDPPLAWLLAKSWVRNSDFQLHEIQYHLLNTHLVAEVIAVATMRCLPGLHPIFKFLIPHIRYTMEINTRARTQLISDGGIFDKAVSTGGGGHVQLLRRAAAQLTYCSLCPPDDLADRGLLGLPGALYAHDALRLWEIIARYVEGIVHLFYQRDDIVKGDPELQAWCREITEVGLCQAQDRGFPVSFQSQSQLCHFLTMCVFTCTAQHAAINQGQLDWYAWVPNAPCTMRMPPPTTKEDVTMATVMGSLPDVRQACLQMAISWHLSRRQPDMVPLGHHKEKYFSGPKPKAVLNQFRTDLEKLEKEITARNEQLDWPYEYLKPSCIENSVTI
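Hydroperoxide product was detected by ferrous iron/xylenol orange as the 573 to 405 nm absorbance ratio. Arachidonic acid at 40 uM (final) was turned over for 30 min at room temperature by 150 nM human 12hLO, pH 7.0 Hepes buffer, after 15 min compound preincubation.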
IL-1B inflam inh: inhibitors of inflammasome signaling (IL-1 beta secretion). activity change, % at 57.5 µM. THP-1 LPS/ATP IL-1B secretion, AlphaLISA, 16 h; active compounds read low. 360,000 compounds, 4.7% hits; in the data active means activity change below about -50%; inconclusive means mostly about -30% to -49%
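Secreted IL-1B measured by AlphaLISA bead assay after 16 h compound exposure of THP-1 cells; compounds (final up to 57.5 uM) added 1 h before LPS (250 ng/mL) and ATP (1.25 mM) stimulation; lower signal means less secretion.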
* hit, by the source's call; i = inactive; ? = inconclusive; . = no result shown; [ ] = remark or other dose. Unless noted, the call rests on the fitted dose curve; in most records, active means well fitted curve in the direction sought with a large enough effect; inconclusive means small, poorly fitted or top-dose-only effect, or another doubt; inactive means no such curve, though single readings can be large; an effect the other way counts as inactive or inconclusive. Unless noted, on the % scale 0 is the no-effect control and ±100 the full control effect.

SMILES | DT40 TDP1 no CPT | DT40 TDP1 CPT | HT1080 IDH1KD tx | HT1080-NT tox | 12-LOX inh | IL-1B inflam inh
O=C(c1ccc(Cl)c(S(=O)(=O)NCc2ccco2)c1)N1CCN(c2ccc(F)cc2)CC1 | 23µM* | 16µM* | -17% | -15% | -5% | -2
CCOC(=O)c1c(CSc2ccccc2)n(C)c2cc(Br)c(OCC(O)CNC(CO)(CO)CO)cc12 (configuration not stated) | 15µM* | ? | -16% | -5% | -15% | -100*
CSC1=N/C(=C\c2ccc(Br)o2)C(=O)S1 | -1% | -2% | 16% | 5% | ? | -9
C=C(C)Cn1c(SCC(=O)Nc2cccc(Cl)c2)nc2sc3c(c2c1=O)CCCC3 | 15µM* | ? | . | . | -9% | .
CCc1nc2c(c(-c3ccc(Cl)cc3)n1)CN(C(=O)Cc1ccccn1)CC2 | . | . | . | . | 22% | .
Cc1cccc(OCC(O)CN2CCc3ccccc3C2)c1 (configuration not stated) | ? | ? | 0% | 1% | -22% | -21
COc1cc(/C=C2\SC(c3ccc(C)cc3)=NC2=O)cc(OC)c1OC | -29% | -5% | 15% | 5% | . | 27
O=C(c1ccc(OC2CCN(C/C=C/c3ccccc3)CC2)cc1)N1CCCCC1 | ? | ? | -6% | -21% | ? | ?
O=c1c(O)c(-c2ccc(O)cc2)oc2ccc(O)cc12 | 13µM* | 13µM* | . | . | . | .
Nc1nc2ccc([N+](=O)[O-])cc2[nH]1 | -25% | -11% | 4% | 8% | 15% | -21
CC1CCC(C(C)C)C(OC(=O)Cn2c(-c3ccc(Cl)cc3)[n+](C)c3ccccc32)C1 (configuration not stated) | 2.1µM* | 2.3µM* | 5.8µM* | 5.8µM* | 0% | -91*
COc1ccc(S(=O)(=O)N2CCOCC2)cc1NC(=O)COC(=O)CC1CC2CCC1C2 (configuration not stated) | -6% | -26% | 3% | 0% | -10% | 15
CCOC(=O)c1cccc(COC(=O)c2cccc(-c3nnc(-c4ccccc4)o3)c2)c1 | 16µM* | 26µM* | 12% | 13% | -11% | -10
Cc1ccc(C2C(=O)c3ccccc3C2=O)cc1 | -12% | 3% | 9% | 18% | -19% | 7
COc1ccc(NC(=O)c2ccc(-c3nn(C)c(=O)c4ccccc34)cc2)cc1C(N)=O | 11% | 4% | 1% | 10% | -5% | ?
Cc1cc(C=O)c(C)n1-c1ccc(N2CCOCC2)cc1 | ? | ? | -10% | -2% | 0% | ?
CCCCC(c1nc2ccccc2[nH]1)n1c(-c2ccccc2)nc2cc(C)c(C)cc21 (configuration not stated) | 23µM* | 15µM* | 18% | 20% | -6% | 0
Cc1ccc(C(=O)N2CCN(c3ccc(NC(=S)NC(=O)c4cccs4)cc3)CC2)cc1 | 21µM* | ? | -4% | -14% | 11µM* | -55*
O=C(/C=C/c1ccc(F)cc1)Nc1cccc(S(=O)(=O)N2CCOCC2)c1 | ? | ? | -27% | -15% | -1% | -58*
CC(=O)Nc1ccc(NC(=O)Cc2ccc(S(=O)(=O)N3CCCCC3)s2)cc1 | ? | ? | 0% | -2% | -23% | 24
Cc1ccc(S(=O)(=O)c2cc3c(=O)n4ccccc4nc3n(Cc3ccco3)c2=N)cc1C | ? | ? | 4% | 2% | 0% | -24
CCOC(=O)C1=CCN(S(=O)(=O)c2ccccc2F)C1c1ccccc1 (configuration not stated) | 16µM* | ? | 6% | 8% | 5% | 47
CN(C)C(=O)Cc1ccccc1 | . | . | . | . | -1% | .
Cc1ccc2cc(CN(CC3CCCO3)C(=S)Nc3ccccc3)c(=O)[nH]c2c1 (configuration not stated) | 15µM* | ? | ? | ? | -9% | ?
O=C(/C(=C/c1ccncc1)n1ccnc1)c1ccc(Cl)cc1Cl | 13µM* | 16µM* | -1% | -3% | ? | -10
SMILES | DT40 TDP1 no CPT | DT40 TDP1 CPT | HT1080 IDH1KD tx | HT1080-NT tox | 12-LOX inh | IL-1B inflam inh
CC(Oc1ccccc1)C(=O)N1CCN(Cc2cc(=O)n3nc(-c4ccccc4F)sc3n2)CC1 (configuration not stated) | . | . | . | . | 10% | .
CCCNC(=O)c1ccc2nc(CC)c(CC)nc2c1 | . | . | . | . | -1% | .
COc1ccc(C(=O)NC(CC(=O)O)c2cc([N+](=O)[O-])ccc2Cl)c(SC)c1 (configuration not stated) | -12% | 13% | -16% | 2% | -7% | 8
COc1ccc(NCc2cccn2-c2nnc(N3CCOCC3)s2)c(OC)c1 | -22% | -26% | . | . | 1% | .
O=C(NCCc1c[nH]c2ccccc12)C(=O)NCC1OCCN1S(=O)(=O)c1ccc(F)cc1 (configuration not stated) | ? | ? | 1% | 0% | 7% | 14
COc1ccccc1N(C)S(=O)(=O)c1ccc(C(=O)Nc2nc(C)cs2)cc1 | 0.65µM* | 1.5µM* | -9% | -1% | -16% | -17
CCC(C)Sc1ccc([C@H]2N[C@@](Cc3ccccc3)(C(=O)OC)[C@H]3C(=O)N(CC)C(=O)[C@@H]23)cc1 (some centres not stated) | 21µM* | ? | -11% | -15% | -11% | -24
COc1cccc(C(=O)N2CCC3(CC2)NC(=O)N(c2cccc(F)c2)N3)c1OC | . | . | . | . | 3.2µM* | .
CCCCCOc1ccc(/C=C/c2c([N+](=O)[O-])c(=O)n(C)c(=O)n2C)cc1 | 21µM* | 18µM* | 7% | 6% | -1% | -86*
COc1ccccc1N1CCN(C(CNC(=O)C2CCCCC2)c2cccnc2)CC1 (configuration not stated) | 10µM* | 8.2µM* | 1% | -4% | 9% | 6
COc1ccc(-c2cnc(C(N)=O)c(=O)[nH]2)cc1 | -5% | -25% | -1% | 8% | 6.3µM* | -5
COc1cc(-c2cc(C(=O)NCCc3ccc(S(N)(=O)=O)cc3)c3ccccc3n2)cc(OC)c1OC | 3.3µM* | 4.1µM* | -4% | -1% | -10% | -52*
O=C1NC(=O)/C(=C\c2ccccc2OCc2ccc([N+](=O)[O-])cc2)N1 | ? | ? | -14% | -7% | -5% | 0
COc1cccc(/C=N/NC(=O)c2cccc3ccccc23)c1OC | ? | ? | -11% | -7% | i | 22
CCOc1cccc2sc(NC(=O)CCS(=O)(=O)c3ccccc3)nc12 | 8.2µM* | 8.2µM* | ? | -4% | . | i
CCn1c(=O)c(=O)[nH]c2cc(C(=O)N3CCCCCC3)ccc21 | . | . | . | . | -3% | .

Bioassay records from PubChem.
